# AddAB inh: less growth of phage-infected E. coli with AddAB | inhibition, % at 11.9 µM | 330,000 compounds, 0.29% hits | E. coli expressing H. pylori AddAB, absorbance growth; in the data active means inhibition above about 12%;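 further: 0% = vehicle wells of infected cells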
# E coli growth-1: counter-screen for AddAB inhibitors: E. coli growth inhibition. E. coli V3065 growth, OD600 absorbance, 18 h. inhibition, % at 11.9 µM. 330,000 compounds, 0.27% hits;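 active means inhibition above the campaign's mean inhibition across all tested compounds plus 3 SD, cut at about 9.9% in these data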;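 further: uninfected addAB+ strain grown without phage in ampicillin broth; 0% = DMSO wells and 100% = ciprofloxacin 0.95 µg/ml wells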
# phage Ecoli inh: E. coli growth loss with phage present; inhibition, % at 11.9 µM; 360,000 compounds, 0.26% hits; AID 651602; growth absorbance; in the data active means inhibition above about 11%
# Tat transport: inhibitors of E. coli Tat protein transport; E. coli MC4100 TorA-mCherry Tat export, fluorescence; inhibition, % at 10 µM; AID 488895; 340,000 compounds, 0.036% hits;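 active means mean replicate inhibition at least 50% and at least half of replicates individually reaching 50%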;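 further: exported cargo escapes ClpAP degradation while cytoplasmic cargo is degraded and loses fluorescence; 0% = median of neutral control wells and 100% = median of NaSCN control wells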
# E coli growth-2: inhibitors of Escherichia coli growth. 330,000 compounds, 0.21% hits. OD600 absorbance (no concentration beside the values). OD600, 23 h; stronger effect = lower value;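 active means OD600 absorbance below the run mean of sample wells minus 3.6 SD, in any replicate, cut at about 0.56 in these data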
# AddAB confirm: confirmation screen: growth loss of phage-infected E. coli expressing H. pylori AddAB; shares compounds with AddAB inh; E. coli V3065 expressing H. pylori AddAB, T4 phage, OD; T4 phage with gene 2 nonsense mutations; inhibition, % at 11.9 µM; 880 compounds, 64% hits;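 active means mean inhibition above a set limit taken from the earlier primary screen, cut at about 13% in these data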;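 further: higher means less bacterial growth since AddAB block lets phage replicate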
# RecBCD counter: reduces growth of phage-infected RecBCD+ E. coli, AddAB inhibitor counter-screen; E. coli V66 + mutant T4 phage, OD growth; 880 compounds, 73% hits; inhibition, % at 11.9 µM; shares compounds with AddAB inh;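 active means mean inhibition above the mean of solvent-only control wells plus 3 SD, cut at about 4% in these data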;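 further: optical density read after an 18 h incubation at 37 °C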
# Bact viability: reduces bacterial viability, AddAB inhibitor counter-screen | inhibition, % at 11.9 µM | shares compounds with AddAB inh | 880 compounds, 35% hits | absorbance (AddAB counterscreen); in the data active means inhibition above about 25%
# RecBCD conf: growth loss of phage-infected V66 E. coli, RecBCD confirmation screen | inhibition, % at 11.9 µM | 890 compounds, 45% hits | E. coli V66 + T4 2- phage, growth OD | shares compounds with phage Ecoli inh;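 active means mean inhibition over triplicates exceeding the hit threshold derived in the original primary screen, cut at about 11% in these data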
# Ecoli viability: counter-screen for RecBCD inhibitors: inhibitors of bacterial viability. 890 compounds, 29% hits. E. coli viability, absorbance (OD) growth. shares compounds with phage Ecoli inh. inhibition, % at 11.9 µM; in the data active means inhibition above about 20%;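 further: E. coli strain V66 grown with compound alone and no phage infection; 0% = bacteria with DMSO vehicle only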
# AddAB phage OD: growth loss of phage-infected AddAB E. coli, RecBCD counter-screen; inhibition, % at 11.9 µM; shares compounds with phage Ecoli inh; AID 651984; 890 compounds, 45% hits; E. coli expressing H. pylori AddAB + T4 phage, OD growth; gene 2 mutant T4, recBCD-deleted host;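 active means mean inhibition above the solvent-only control wells' mean plus 3 SD, cut at about 22% in these data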;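 further: higher means less bacterial growth from phage killing when AddAB is blocked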
# Active calls of the source: *; x = no result given. The list is not random: actives were taken first. Their share in the collection is about 0.51%.
SMILES,AddAB inh,E coli growth-1,phage Ecoli inh,Tat transport,E coli growth-2,AddAB confirm,RecBCD counter,Bact viability,others
CCn1cc(C(=O)O)c(=O)c2cc(F)c(N3CCN(C(=S)NC(=O)c4cccc(C)c4)CC3)cc21,97*,98*,93*,28,0.071*,100*,100*,99*,RecBCD conf=103*;Ecoli viability=103*;AddAB phage OD=104*
N#Cc1c(-c2ccccc2)ccn(Cc2cccc(Cl)c2)c1=O,21*,16*,15*,-4,0.69,27*,16*,19,RecBCD conf=6;Ecoli viability=9;AddAB phage OD=15
COc1cc(OC)c(OC)cc1/C=N/NC(=O)c1cc(-c2cccn2C)n[nH]1,0,-2,3,5,x,x,x,x,
CCn1cc(C(=O)NCCCO)c(=O)c2cc(F)c(N3CCN(C)CC3)cc21,99*,99*,100*,94*,0.071*,100*,99*,100*,RecBCD conf=99*;Ecoli viability=100*;AddAB phage OD=98*
O=C(NNC(=O)c1cc(Br)ccc1Cl)c1csc(N2CCOCC2)n1,3,-3,-1,5,0.73,x,x,x,
Cc1nc(Nc2ccc(S(N)(=O)=O)cc2)oc1C,15*,9.9*,12*,-10,0.73,9,5.3*,15,RecBCD conf=5;Ecoli viability=2;AddAB phage OD=41*
C#CCOCCOCCOCCNc1nc(N2CCN(C(=O)C(CCC(=O)O)n3cc(C(N)CO)nn3)CC2)nc(N2CCN(C(=O)C(Cc3ccc(O)cc3)n3cc(C(N)CC(C)C)nn3)CC2)n1 (stereo not given),x,x,x,x,0.67,x,x,x,
Cc1ccc(NC(=O)c2cc(S(=O)(=O)N3CCOCC3)cn2C)cc1F,2,1,29*,-10,0.72,x,x,x,RecBCD conf=-3;Ecoli viability=-3;AddAB phage OD=-8
CC(=O)c1cn(CC(=O)Nc2ccccc2)c2ccccc12,14*,11*,12*,-2,0.69,x,x,x,RecBCD conf=5;Ecoli viability=9;AddAB phage OD=2
Oc1ccc(N=Nc2ccc3c(c2)OCCO3)c2ncccc12,13*,9,11*,-6,0.71,13*,9.6*,9,RecBCD conf=9;Ecoli viability=10;AddAB phage OD=14
CCCCC(=O)NC(c1ccc(OC)c(OC)c1)c1c(O)ccc2ccccc12 (stereo not given),1,-1,x,4,0.65,x,x,x,
C=CCON=CC1=C(O)C(C(=O)OC)C(C)(C)CC1=O (stereo not given),x,x,x,x,0.68,x,x,x,
COc1ccc(C=Nn2c(-c3ccccc3)n[nH]c2=S)cc1,x,x,x,x,0.64,x,x,x,
COc1cc(-c2cc(=O)c3c(O)c(OC)c(OC)c(O)c3o2)ccc1O,9,3,7,11,0.75,x,x,x,
NCCCCC1CNC(=O)C(=O)N1CCc1cccc2ccccc12 (stereo not given),x,x,x,x,0.66,x,x,x,
O=[N+]([O-])c1ccc(/C=N/N=C/c2ccc([N+](=O)[O-])o2)o1,x,x,8,-2,x,x,x,x,
COc1ccc(-c2nnc(NC(=O)c3ccc4c(c3)OCCO4)o2)cc1,1,-4,-1,-8,0.7,x,x,x,
O=c1cnnc(N/N=C/c2ccccn2)[nH]1,53*,41*,42*,-23,x,38*,44*,34*,RecBCD conf=37*;Ecoli viability=47*;AddAB phage OD=47*
COc1cc(C(=O)N=c2sccn2C)c([N+](=O)[O-])cc1OC,x,x,3,-3,0.68,x,x,x,
CCCC(=O)NCCCCNC(=O)CCC,-2,-3,2,-4,0.7,x,x,x,
Cc1ccc(CNC(=O)c2ccc3c(=O)c(O)c(-c4ccc(C)cc4)[nH]c3c2)cc1,17*,20*,17*,3,0.64,21*,19*,20,RecBCD conf=11*;Ecoli viability=15;AddAB phage OD=19
CCOc1ccc2oc(C(=O)NNC(=O)c3ccccc3O)c(C)c2c1,25*,26*,21*,-8,0.68,15*,20*,15,RecBCD conf=8;Ecoli viability=11;AddAB phage OD=20
O=[N+]([O-])c1ccc(C=NN=Cc2ccc([N+](=O)[O-])o2)o1,x,x,x,x,0.56,x,x,x,

# From PubChem BioAssay
